The target in the first assay is SHROOM4. The assay can be described thus: pooled miR-30 sensor sort-seq; sequence = guide strand. The following applies: shRNA.
With TTCATCTTGACAAAGTGCTGGT, the sensor-assay potency score (higher = more potent) stood at 0.618.
As for TTTGCTTGCAAAACATTCTGAG, the sensor-assay potency score (higher = more potent) is 0.464.
For the sequence TTTCTGAACTGAAATACTGGGG, the sensor-assay potency score (higher = more potent) is -0.0667.
For TTATTCGTCCCTCTAAGCCTGT, the sensor-assay potency score (higher = more potent) is -0.267.
In turn, TTGAAGAGCTTGTCTCTGGGGC yielded a sensor-assay potency score (higher = more potent) of 0.543.
With TAGCTTGACAAGTCCAGTGCTG, the sensor-assay potency score (higher = more potent) was -0.0975.
As to TTGCTTGCAAAACATTCTGAGT, the sensor-assay potency score (higher = more potent) was -1.21.
Regarding TAGTGGTTGAAGAACAGTCCGT, the sensor-assay potency score (higher = more potent) was -0.287.
As to TAGAGCTCCTTGAACACTGCAG, the sensor-assay potency score (higher = more potent) was found to be 0.417.
For TATCAGTACCAACTTCTCCTGG, the sensor-assay potency score (higher = more potent) is -0.376.
TTTCATCTTGACAAAGTGCTGG had a sensor-assay potency score (higher = more potent) of 0.237.
The same measure, in the same setting: next, TTGAAGAACAGTCCGTGGCTTG: -0.301.

In another assay the target is SIAE. The description is as above. The settings on record: shRNA.
For the sequence TACAGAGCCAGACATCTCCAAA, the sensor-assay potency score (higher = more potent) was -1.12.
On to TAGACAACTCCCTTGTAGCATT, for which the sensor-assay potency score (higher = more potent) is -0.9.
TAACACAGTCATCTGCATGTTA: the sensor-assay potency score (higher = more potent) is -0.177.
Also: reference of the scale not given here.
